Measurements reported in PubChem BioAssay AID2284385 (EPA ToxCast).
Values joined by “and” are separate entries in the source; they are usually repeats but may differ in a detail not shown here. Equal values may be shown once. Active and inactive are the calls of the source. How the source made its calls: active means hit-call score of the fitted dose curve at least 0.9, where 1 is the maximum; inactive means score below 0.9.

target: human Peroxisome proliferator-activated Receptor alpha (PPARa), PPARA (gene 5465) (UniProt Q07869); experiment: ERF_TW_NR_COA_hPPARA: Eurofins (ERF) Nuclear Receptor (NR) Functional Coactivator Assay for human Peroxisome proliferator-activated Receptor alpha (PPARa) Agonism & Antagonism, conducted at Taiwan lab site
Description: ERF_TW_NR_COA_hPPARA is a biochemical, single-readout assay that uses extracted gene-proteins in a cell-free assay. Measurements were taken 3 hours after chemical dosing in a 96-well plate. See PPARalpha Human NHR Functional Agonist Coactivator Assay, Panlabs.ERF_TW_NR_COA_hPPARA is an assay component calculated from the ERF_TW_NR_COA_hPPARA assay. It is designed to measure FRET using a type of binding reporter as detected by fluorescence intensity of GW7647 with fluorimetry technology.Data from the assay component ERF_TW_NR_COA_hPPARA was analyzed at the assay endpoint, ERF_TW_NR_COA_hPPARA, in the positive analysis fitting direction relative to DMSO as the negative control and baseline of activity. Using a type of binding reporter, gain-of-signal activity can be used to understand changes in binding as they relate to gene PPARA. To generalize the intended target to other relatable targets, this assay endpoint is annotated to the nuclear receptor intended target family, where the subfamily is non-steroidal.
Human recombinant peroxisome proliferators-activated receptor alpha (PPARA, PPARa, PPAR-alpha) hPPAR, NR1C1) receptors expressed in insect are used. Test compound and/or vehicle is incubated with the 2.5 nM receptors and binding buffer in modified kit buffer pH 7.4 for 3 hours at RT. Determination of the amount of complex formed is read microplate reader (excitation:337 nm, emission: 520/490 nm). Test compound-induced increase fluorescence by 50 percent or more (>/=50%) relative to the 1 uM GW7647 response indicates possible PPARa receptor agonist activity. Test compound-induced inhibition of 20 nM GW7647-induced fluorescence response by 50 percent or more (>/=50%) indicates receptor antagonist activity.

Chain of human Peroxisome proliferator-activated Receptor alpha (PPARa), PPARA (gene 5465) (Q07869 whole entry, looked up): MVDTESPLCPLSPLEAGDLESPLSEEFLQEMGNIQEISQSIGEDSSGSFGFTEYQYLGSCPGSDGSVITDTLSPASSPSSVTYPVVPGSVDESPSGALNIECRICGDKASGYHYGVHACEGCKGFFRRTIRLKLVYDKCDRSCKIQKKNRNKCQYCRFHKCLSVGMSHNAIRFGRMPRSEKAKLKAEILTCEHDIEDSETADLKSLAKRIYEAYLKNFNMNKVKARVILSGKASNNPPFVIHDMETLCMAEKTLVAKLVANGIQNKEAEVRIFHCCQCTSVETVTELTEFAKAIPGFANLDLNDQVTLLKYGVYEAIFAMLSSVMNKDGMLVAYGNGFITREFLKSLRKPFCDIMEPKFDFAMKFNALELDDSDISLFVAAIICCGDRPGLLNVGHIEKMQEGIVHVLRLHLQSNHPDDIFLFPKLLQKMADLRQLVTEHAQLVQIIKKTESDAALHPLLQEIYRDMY

Structure (SMILES)	AC50	outcome
O=C(O)C(F)(F)OC(F)(F)C(F)(F)OC(F)(F)F	19.3 µM (active)	–
O=S(=O)(O)C(F)(F)C(F)(F)C(F)(F)C(F)(F)C(F)(F)C(F)(F)F	–	inactive
O=C(O)C(F)(F)C(F)(F)C(F)(F)C(F)(F)C(F)(F)C(F)(F)F	50 µM (active)	–
O=S(=O)(O)C(F)(F)C(F)(F)C(F)(F)C(F)(F)C(F)(F)C(F)(F)C(F)(F)C(F)(F)F	–	inactive
O=C(O)C(F)(F)C(F)(F)C(F)(F)C(F)(F)C(F)(F)C(F)(F)C(F)(F)F	11.5 µM (active) and 17.1 µM (active)	–
